# High-throughput results: PubChem, Broad Institute
# Many of the other results were omitted from the sample, so hits are more common in it than they were.
# ERp5 block – inhibitors of human ERp5 | ERp5 insulin aggregation, absorbance 650 nm, 90 min | inhibition, % at 9.99 µM | 350,000 compounds, 0.05% hits;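 active = mean replicate inhibition above about 25%, with every replicate also reaching it, limit read from the data, passing the limit was not always enough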
# HDAC3 inh – blocks human histone deacetylase 3 | O15379 | recombinant HDAC3, fluorogenic peptide/trypsin coupled, fluorescence | inhibition, % at 8.3 µM | 320,000 compounds, 0.15% hits | AID 2718; in the data active = inhibition above about 26%, passing the limit was not always enough
# Target sequence (O15379 whole entry, looked up): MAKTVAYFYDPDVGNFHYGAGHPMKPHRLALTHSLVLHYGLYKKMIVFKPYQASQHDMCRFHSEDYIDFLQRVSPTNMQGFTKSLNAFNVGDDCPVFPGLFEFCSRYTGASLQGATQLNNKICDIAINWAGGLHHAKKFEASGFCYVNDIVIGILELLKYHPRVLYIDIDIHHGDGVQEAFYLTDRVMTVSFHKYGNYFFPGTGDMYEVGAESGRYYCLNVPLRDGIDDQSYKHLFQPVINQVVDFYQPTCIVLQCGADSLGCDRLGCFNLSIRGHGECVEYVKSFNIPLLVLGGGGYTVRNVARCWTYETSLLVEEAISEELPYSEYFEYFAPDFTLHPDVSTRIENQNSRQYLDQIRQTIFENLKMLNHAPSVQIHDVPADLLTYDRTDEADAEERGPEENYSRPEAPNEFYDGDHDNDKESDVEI
# PDI turbidity – PDI (human) enzyme inhibition; PDI insulin aggregation turbidity, A650, 90 min; inhibition, % at 10 µM; 350,000 compounds, 0.052% hits;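 active = mean inhibition across replicates of 30% or more, whatever share of single replicates reach that level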
# SIRT5 block – inhibitors of human sirtuin-5 desuccinylase. Purified SirT5, succinyl-peptide AMC, trypsin-coupled fluorescence. inhibition, % at 15 µM. AID 652115. 330,000 compounds, 1.1% hits. Q9NXA8; in the data active = inhibition above about 15%
# ERAP1 HTS inh – blocks human ERAP1 aminopeptidase activity; 340,000 compounds, 0.15% hits; recombinant ERAP1, Leu-AMC fluorescence, 60 min; AID 652197; Q9NZ08; inhibition, % at 10.7 µM;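 active = mean replicate inhibition of at least 30%, or all replicates individually reaching that 30% level; inactive = mean below 30% and not every replicate reaching it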;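 note: 0% = neutral control wells and 100% = L-leucinethiol positive control wells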
# * marks the source's active call; other numbers are inactive results; . = no result shown.
SMILES,ERp5 block,HDAC3 inh,PDI turbidity,SIRT5 block,ERAP1 HTS inh
CCO/C=C1/C(=O)N(Cc2ccccc2)C(=O)c2ccccc21,0,-3,5,26*,-3
CCCCC1CCC(C(=O)OC(C)C(=O)Nc2ccc(NC(C)=O)cc2)CC1 (stereo not drawn),2,-5,-5,-1,75*
O=C(CSc1nc(O)c(Cc2ccccc2)c(=O)[nH]1)Nc1ccccc1,.,-2,-14,.,.
CC(C)(C)OC(=O)N[C@@H](Cc1ccccc1)c1nnc(SCC(N)=O)o1,6,0,-1,-4,2
Cc1cccc(-c2noc(CN(C)C(=O)c3ccoc3C)n2)c1,2,-5,0,-7,2
C[C@H](CO)N1C[C@H](C)[C@H](CN(C)S(=O)(=O)c2cn(C)cn2)OCCCC[C@H](C)Oc2ccc(NS(=O)(=O)c3ccc(F)cc3)cc2C1=O,0,.,.,-1,2
CCSS(=O)(=O)c1cccc2cccnc12,2,1,0,0,96*
CC(=O)N1CC(=O)N=C1SCC(=O)Nc1nc(-c2ccccc2)c(-c2ccccc2)s1,.,29*,-8,.,.
FC(F)(F)c1ccc(Cl)c(NC(=S)N/N=C/c2ccccc2Cl)c1,-1,1,-6,28*,.
Cc1ccc(-c2ccc(SCC(=O)N3CCN(c4ccccc4)CC3)nn2)cc1,.,1,-24,.,.
COc1ccc(C(=O)C2CCN(C(=S)NCCc3ccccc3)CC2)cc1,-3,1,3,16*,-1
CO[C@@H]1CN(C)C(=O)c2ccc(NC(=O)Cc3ccccc3)cc2OC[C@@H](C)N(CCc2ccccc2)C[C@H]1C,2,.,.,11,2
CC(=O)N(C)C[C@@H]1Oc2ncc(C#C[C@H](C)O)cc2C(=O)N([C@@H](C)CO)C[C@@H]1C,-1,.,.,7,-5
CCN1[C@@H]2c3ccc(-c4cccc(C(=O)N(C)C)c4)c(=O)n3C[C@@H]2[C@@H](CO)[C@@H]1C(=O)N(C)C,-3,.,.,-2,0
CC(C)C(=O)Nc1ccc(-c2nc3ccccc3c(=O)o2)cc1,0,56*,-3,.,-2
C[C@H]1CN([C@@H](C)CO)C(=O)c2cc(NC(=O)Nc3ccc(F)cc3)ccc2O[C@@H]1CN(C)S(=O)(=O)c1ccc(Cl)cc1,-4,.,.,1,3
CC(=O)O[C@H]1CC[C@@]2(C)[C@@H](CC[C@H]3[C@@H]4CC[C@H](C(C)O)[C@@]4(C)CC(=O)[C@@H]32)C1 (stereo partly drawn),2,1,1,23*,-3
Cc1cc(NC(=O)CN2C(=O)c3ccccc3S2(=O)=O)no1,6,-2,9,-2,32*
CC(C)(C)C(=O)CSc1ncnc2c1cnn2Cc1ccccc1,6,2,9,15*,-1
C[C@H](O)C#Cc1ccc2c(c1)O[C@H](CN(C)Cc1ccc(-c3ccccc3)cc1)[C@H](C)CN([C@H](C)CO)S2(=O)=O,-4,.,.,32*,3
CN(C)C(=O)C[C@H]1C=C[C@H](NC(=O)NC2CCCC2)[C@@H](CO)O1,2,.,.,0,0
CCCC#Cc1ccc([C@H]2[C@H]3CN(C(=O)Cc4cccnc4)CC(=O)N3[C@H]2CO)cc1,0,.,.,22*,2
Cn1c(NCCCO)nc2c1c(=O)n(Cc1ccccc1F)c(=O)n2C,3,-2,-12,39*,1
COc1cc(/C=C2\SC(=Nc3ccc(Cl)c(C(=O)O)c3)NC2=O)c(Br)c(Br)c1O,-4,6,11,26*,-15
CCn1ccnc1CN(C)C(=O)CC1C(=O)NCCN1Cc1c(F)cccc1Cl (stereo not drawn),-2,-2,-3,19*,1
SMILES,ERp5 block,HDAC3 inh,PDI turbidity,SIRT5 block,ERAP1 HTS inh
CCOc1ccc(Oc2c(/C=N/NC(N)=O)c(C)nn2-c2ccccc2)cc1,-1,6,-10,3,-1
C[C@@H]1CN([C@H](C)CO)C(=O)c2cccc(NS(=O)(=O)c3ccc(Cl)cc3)c2O[C@@H]1CN(C)Cc1ccc(C(F)(F)F)cc1,28*,.,.,2,0
C/C=C/c1ccc2c(c1)O[C@@H](CN(C)CC1CCCC1)[C@H](C)CN([C@@H](C)CO)S2(=O)=O,0,.,.,18*,-7
C[C@@H](CN1C2=NC[C@H](Cc3ccc(O)cc3)N2C[C@H]1Cc1ccc(O)cc1)NC(=O)CCC1CCCCC1,-1,-3,47*,.,.
CCC(C)NC(=O)CCn1c(-c2ccc(F)cc2)cc(C(C)=O)c1C (stereo not drawn),3,0,-10,-3,15
C=CC[C@H](CC(=O)N(CCO)Cc1ccccc1)C(=O)N[C@H](COC(=O)[C@@H](CC=C)Cc1ccc(F)cc1)Cc1ccccc1,2,33*,-1,-7,-2
O=C(CC1CC1)N1CC(=O)N2[C@@H](CO)[C@@H](c3ccc(C#Cc4ccccc4)cc3)[C@@H]2C1,4,.,.,0,-2
COc1ccc(-[n+]2c(C)cc(/C=C3\Sc4ccccc4N3C)cc2C)cc1,-5,19,4,26*,10
O=C(COC(=O)CSc1ccc([N+](=O)[O-])cc1)NCc1cccs1,-4,16,0,15*,3
Cc1cccc(S(=O)(=O)N2CCCCN3[C@@H](CO)[C@H](c4ccc(-c5ccccc5)cc4)[C@@H]3C2)c1,-4,.,.,22*,-3
C[C@@H]1CN([C@H](C)CO)C(=O)c2cc(-c3ccc(C#N)cc3)cnc2O[C@@H]1CN(C)C(=O)c1ccccc1,0,.,.,-7,1
COc1ccc(S(=O)(=O)N[C@H]2CC[C@H](CC(=O)O)O[C@H]2CO)cc1,-2,.,.,-2,0
CC(C)NC(=O)Nc1ccc2c(c1)C(=O)N([C@H](C)CO)C[C@@H](C)[C@@H](CN(C)S(=O)(=O)c1cccs1)OCCCC[C@H](C)O2,1,.,.,8,-4
CCCC(=O)Nc1ccc(C(=O)n2nnc3ccccc32)cc1,.,75*,-2,.,.
CC(=O)c1c(C)[nH]c(C(=O)N2CCN(c3ncccn3)CC2)c1C,-7,-4,.,16*,2
Cc1ccc(-c2ccc3c(c2)O[C@H](CN(C)C(=O)CN(C)C)[C@H](C)CN([C@@H](C)CO)S3(=O)=O)cc1,-2,.,.,4,0
CC1(C)C(Cl)C(=O)C(C(=O)c2ccccc2)C(=O)C1Cl (stereo not drawn),13,-13,0,94*,-1
O=C(N[C@H]1CC[C@H](CCn2cc(C3(O)CCCC3)nn2)O[C@H]1CO)C1CCCC1,-1,.,.,0,2
Cc1ccc(S(=O)(=O)Nc2ccc3c(c2)C(=O)N([C@@H](C)CO)C[C@H](C)[C@@H](CN(C)C(=O)Nc2ccc(C(F)(F)F)cc2)O3)cc1,-1,.,.,16*,0
O=C(C[C@@H]1CC[C@@H](NC(=O)Cc2ccccn2)[C@H](CO)O1)NCCc1ccccc1,1,.,.,3,0
O=C(C[C@H]1CC[C@@H]2[C@H](COC[C@H](O)CN2C(=O)c2ccccc2)O1)Nc1ccccc1,-2,.,.,-3,1
COc1ccc(OC)c(S(=O)(=O)Nc2cccc3ccccc23)c1,7,2,2,-2,-1
C[C@@H]1CN([C@@H](C)CO)C(=O)c2cccc(NC(=O)c3cnccn3)c2O[C@H]1CN(C)Cc1ccc(Cl)c(Cl)c1,-5,.,.,11,32*
C[C@@H]1CN([C@@H](C)CO)C(=O)Cc2cc(NS(=O)(=O)c3cccs3)ccc2O[C@H]1CN(C)C(=O)Nc1ccc(C(F)(F)F)cc1,47*,.,.,7,1
